Bioassay records (PubChem BioAssay)
Only some compounds are listed: those with a hit (about 7.5% of all), similar ones and a draw of the others.
ELG1 genotoxic = genotoxicity induction in ELG1-luciferase HEK293T cells; HEK293T ELG1-luciferase reporter, luminescence, 16 h; Potency, µM (doses to about 46 µM), actives largely listed as activators; hit rate 1.3% among 330,000; AID 504466; further: nearly all actives have a fitted effect of over 60% in size
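Step 1: seed 2,000 HEK293T ELG1-luciferase cells per well. Step 2: add compound or DMSO, incubate 16 hr at 37 °C. Step 3: ONE-Glo, 30 min at room temperature, read luminescence.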
SMN2 splice enh = increases expression of the SMN2 splice variant; HEK293 SMN2-luciferase splicing reporter, luminescence, 30-36 h; Potency, µM (highest dose often 46.1 µM), actives largely listed as activators; hit rate 2.8% among 210,000; further: nearly all actives have a fitted effect of over 55% in size
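HEK293 cells carry an SMN2 minigene-luciferase reporter in which exon 7 inclusion puts luciferase in frame. Cells were seeded at 2000 cells/well, attached for 10-12 hours, then exposed to compounds for 30-36 hours at 37C before ONE-Glo luminescence.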
NPC1 promoter act = activators of NPC1 promoter | Huh7 NPC1 promoter luciferase reporter, 24 h | Potency, µM (top dose mostly 9.22 µM), usual class: activators | hit rate 2.4% among 320,000 | AID 485313; further: nearly all actives have a fitted effect of over 60% in size
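Stable NPC1-promoter luciferase Huh7 line; cpd (DMSO) 24 h, 37 °C, 5% CO2; Amplite luciferase reagent 10 min RT; luminescence readout. qHTS format.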
FLuc modulator = counter-screen for miR-21 project: firefly luciferase inhibitors or activators | purified FLuc, Km substrates, luminescence inhibition | Potency, µM (top dose mostly 57.5 µM), actives largely listed as inhibitors | hit rate 6.9% among 360,000; further: nearly all actives have a fitted effect of over 55% in size
Target sequence (P08659 whole entry, looked up): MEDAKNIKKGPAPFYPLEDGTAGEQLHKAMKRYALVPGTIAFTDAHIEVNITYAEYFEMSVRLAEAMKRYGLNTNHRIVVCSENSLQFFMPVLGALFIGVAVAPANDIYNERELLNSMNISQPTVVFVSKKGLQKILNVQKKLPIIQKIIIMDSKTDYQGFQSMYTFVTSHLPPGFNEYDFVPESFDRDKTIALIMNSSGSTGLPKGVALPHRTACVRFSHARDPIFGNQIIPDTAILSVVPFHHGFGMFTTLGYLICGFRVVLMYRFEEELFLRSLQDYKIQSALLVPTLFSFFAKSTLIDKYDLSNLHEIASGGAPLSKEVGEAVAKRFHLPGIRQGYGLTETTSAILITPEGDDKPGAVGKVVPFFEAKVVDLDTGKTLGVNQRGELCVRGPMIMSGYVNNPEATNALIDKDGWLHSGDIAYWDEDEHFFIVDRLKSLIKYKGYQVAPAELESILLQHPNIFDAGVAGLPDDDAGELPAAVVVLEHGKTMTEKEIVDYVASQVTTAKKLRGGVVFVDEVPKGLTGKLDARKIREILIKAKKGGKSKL
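Purified P. pyralis luciferase, 10 nM final, with Km-level 10 uM D-luciferin and 10 uM ATP in 50 mM Tris acetate pH 7.5, 10 mM Mg acetate, 0.01% Tween-20, 0.05% BSA; 6-point qHTS titration about 60 µM downward; luminescence read.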
Rab9 prom act = activators of Rab9 promoter | Huh7 Rab9 promoter-luciferase reporter, luminescence, 24 h | Potency, µM (titrated, usually from 9.22 µM), most hits filed as activators | hit rate 2.8% among 320,000; further: nearly all actives have a fitted effect of over 60% in size
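Cells were plated at 1500 per well in reduced-serum medium with 10% FBS and left 2 h. Compound in DMSO was then added for 24 h at 37 °C. Reporter signal was read by luminescence after 10 min with luciferase detection reagent.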
Numbers stand for hits; . = inactive; ? = inconclusive; / = no result shown; [ ] = another dose, or the depositor's remark. The call rests on the fitted dose curve; in most records, active means well fitted curve in the direction sought with a large enough effect; inconclusive means small, poorly fitted or top-dose-only effect, or another doubt; inactive means no such curve, though single readings can be large; an effect the other way counts as inactive or inconclusive.

SMILES | ELG1 genotoxic | SMN2 splice enh | NPC1 promoter act | FLuc modulator | Rab9 prom act
O=C1CN(C(=O)COC(=O)CCC(=O)c2ccc(Cl)cc2)c2ccccc2N1 | . | / | / | / | /
COc1ccc(-c2nc3ccccc3c(=O)o2)cc1OC | . | . | . | 8.5µM | .
Cc1ccc(C(=O)/C=C/Nc2ccc([N+](=O)[O-])cc2Br)cc1 | ? | ? | 0.447µM | 0.338µM | 0.447µM
Cc1cc(C(=O)CSc2nc3ccccc3c(=O)n2C)c(C)n1CC1CCCO1 (stereo unspecified) | . | . | . | ? | .
Cc1nc2scc(-c3ccccc3)c2c(=O)n1N | . | . | . | . | .
Cc1ccc(Oc2ccc3c(c2)C(=O)N(c2ccc(S(=O)(=O)Nc4nccs4)cc2)C3=O)cc1 | . | . | . | 19µM | .
Cc1nc2c(sc3nc4c(cc32)COC(C)(C)C4)c(=O)n1CC(=O)NCc1ccco1 | ? | 13µM | . | 8.5µM | ?
CC(=O)N1CCN(C(=O)c2cccc(S(=O)(=O)N3c4ccccc4CC3C)c2)CC1 (stereo unspecified) | . | / | / | / | /
COc1ccc(C(=O)NC(=S)Nc2ccc(CN3CCOCC3)cc2)cc1OC | . | / | . | . | .
O=C(COC(=O)c1c2c(nc3ccccc13)CCN(Cc1ccccc1)C2)Nc1c(F)cccc1F | . | . | . | ? | .
Cc1ccccc1NC1=NCC(c2ccc([N+](=O)[O-])cc2)S1 (stereo unspecified) | ? | ? | . | . | .
Cc1snc2sc(C(=O)c3ccc(Br)cc3)c(N)c12 | 11.6µM | ? | 2.82µM | . | 3.98µM
CCOc1ccccc1NC(=O)n1ncc2c(C)cccc21 | . | / | 4µM | 7.6µM | 2.5µM
CCOc1ccc(CCNC(=O)C2=C(C)C(=O)OC23CCCCC3)cc1 | / | . | / | . | /
CCOc1ccc2nc(SCc3ccccc3C#N)sc2c1 | ? | 11.2µM | 3.16µM | 7.57µM | 2.51µM
CCc1ccc(OCC(=O)N/N=C(\C)c2ccc3c(c2)OCCO3)cc1 | . | . | . | ? | .
Cc1ccnc(NC(=O)c2oc3ccccc3c2C)c1 | ? | / | 2.82µM | 1.2µM | 2.51µM
O=C1NCCN/C1=C\C(=O)c1ccc(Cl)cc1 | ? | / | 1.6µM | 11µM | 3.5µM
CC(=O)c1ccc(NC(=O)CSc2ccc(-c3ccc4c(c3)OCO4)nn2)cc1 | . | . | . | ? | ?
Cc1cccc(N=C2NC(=O)/C(=C\c3cccs3)S2)c1 | . | . | . | ? | .
Cc1ccc(C(=O)N(CCN2CCCCC2)CC2CCCN(C3CCCC3)C2)s1 (stereo unspecified) | . | / | . | ? | ?
CCCn1c(C)cc(C(=O)CSc2nc3ccccc3c(=O)n2Cc2ccco2)c1C | ? | ? | 3.16µM | 5.36µM | 3.55µM
O=C(CNC(=O)c1ccccc1Cl)c1ccccc1 | 9.2µM | / | 2.8µM | 11µM | 0.4µM
COc1ccc(N=Cc2c(O)c3ccccc3n2C(C)=O)cc1 | . | / | ? | 1.1µM | ?
O=C(C1CC(c2ccc(F)cc2)=NO1)N1CCc2ccccc2C1 (stereo unspecified) | ? | . | . | ? | .
SMILES | ELG1 genotoxic | SMN2 splice enh | NPC1 promoter act | FLuc modulator | Rab9 prom act
O=C(c1ccccc1)c1coc2c1C(=O)c1ccccc1C2=O | . | . | . | 27µM | .
COc1ccc(CC(=O)Nc2cccc(C(=O)O)c2C)cc1 | . | 15.8µM | . | ? | .
C=NC(C(=O)NC1C(=O)N2C1SC(C)(C)C2C(=O)O)c1ccccc1 (stereo unspecified) | / | . | / | / | /
COc1ccc(NC(=O)CSc2ccc(C)cc2)cc1 | ? | . | ? | 21µM | .
COc1ccc(/C=C/C(=O)c2ccc3c(c2)OCO3)cc1OC | ? | / | . | 15µM | .
CSc1ccc(/C=C/c2nc3ccccc3n2S(=O)(=O)c2cccc(Cl)c2)cc1 | / | ? | / | 0.076µM | /
Cc1ccc(NC(=O)c2cccc(NC(=O)CC3SC(N4CCCCC4)=NC3=O)c2)nc1 (stereo unspecified) | . | / | . | 10.7µM | .
CCCCCCn1nc(C(=O)N(CCOC)c2c(N)n(CCCC)c(=O)[nH]c2=O)c2ccccc2c1=O | . | / | . | . | .
COc1ccccc1-c1nn2c(-c3ccco3)nnc2s1 | 18µM | . | ? | 5.4µM | ?
COc1cc(/C=N/N=C(\N)c2nonc2N)ccc1O | ? | . | . | 21µM | .
Cc1nc(NC(=O)c2ccccc2)sc1-c1csc(Nc2cccc(F)c2)n1 | . | . | . | 13µM | .
Cc1ccc(/C=N/Nc2ccc(F)cc2)s1 | . | / | . | ? | .
CCC(=O)Nc1ccccc1C(=O)OCC(=O)c1ccc2ccccc2c1 | . | . | . | 15µM | .
CCCNS(=O)(=O)c1ccc(OCC(=O)Nc2ccc3c(c2)OCCO3)c(C)c1 | . | / | . | . | .
CCCn1nc(NS(=O)(=O)c2cccc3nonc23)c2cc3cc(C)ccc3nc21 | . | / | . | 10.7µM | .
Brc1c(-c2ccccc2)nc2n1Cc1ccccc1-2 | 18µM | / | ? | 0.85µM | 4µM
O=C(CCc1ccc(Oc2cc([N+](=O)[O-])cc([N+](=O)[O-])c2)cc1)N1CCCCC1 | . | . | . | . | .
COc1ccc(NC(=O)c2ccc3c(=O)n4c(nc3c2)CCCCC4)cc1 | . | / | . | 27µM | .
Cc1ccc(-n2ncc3c(N4CCCCCC4)ncnc32)cc1C | / | / | / | 0.27µM | /
O=C(CCN1C(=O)/C(=C\c2cccs2)SC1=S)Nc1ccc(C(=O)O)cc1 | . | / | . | . | .
O=C(CN1C(=O)c2ccccc2C1=O)OCC(=O)c1ccccc1 | . | / | . | . | .
Cn1cc(Cl)cc(C(=O)Nc2ccccc2)c1=O | ? | / | . | ? | ?
COc1cc2ccccc2cc1C(=O)Nc1ccccc1Cl | ? | / | ? | 3.4µM | .
CCN(Cc1nc(-c2cccc(C)c2)no1)S(=O)(=O)c1ccc(C)cc1 | / | . | / | . | /
CCOc1ccc(-c2nnc(SCC(=O)Nc3cccc(C#N)c3)o2)cc1 | / | / | / | 19µM | /
Cc1csc2nc(COc3cccc(NC(=O)c4ccccc4F)c3)cc(=O)n12 | / | . | / | . | /
O=C(C1CC(c2ccc(F)cc2)=NO1)N1CCCCC1 (stereo unspecified) | ? | 28.2µM | 3.16µM | 15.1µM | ?
COc1ccc(OCC(=O)N/N=C/C=C/c2ccccc2)cc1 | . | . | . | 4.8µM | .
COc1ccc(O)c(C(=O)c2cnn(-c3ccc(Cl)cc3)c2)c1 | . | / | . | 16.9µM | .
CCc1ccc(Nc2oc(C)cc(=O)c2C(C)=O)cc1 | . | . | . | 19µM | .
